Measured values as given in PubChem BioAssay (EPA / NIEHS).
Active and inactive are the calls of the source. Rule for the calls: active = hit-call score of the fitted dose curve at least 0.9, where 1 is the maximum; inactive = score below 0.9.

Assays:
Details in all cases: mRNA level, 48 h; actives raise or lower the signal
[1] = read-out: growth arrest and DNA damage 45 (GADD45A), GADD45A (gene 1647); assay: LTEA_HepaRG_GADD45A: Life Technologies and Expression Analysis (LTEA) Assay for growth arrest and DNA damage 45 (GADD45A) using HepaRG (AID 2283458)
In short: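 Human HepaRG liver cells are treated in duplicate for 48 h with chemicals in 0.5% DMSO, highest concentration 100 uM. Expression is read by qRT-PCR and analyzed in both directions against vehicle.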

[2] = read-out: Forkhead box O3 (FOXO3), FOXO3 (gene 2309); assay: LTEA_HepaRG_FOXO3: Life Technologies and Expression Analysis (LTEA) Assay for Forkhead box O3 (FOXO3) using HepaRG (AID 2283459)
In short: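 Differentiated human HepaRG cells in serum-free induction medium were exposed in duplicate for 48 h to eight half-log concentrations up to 100 uM in 0.5% DMSO. FOXO3 mRNA was quantified by qRT-PCR, normalized to ACTB, GAPDH and POLR2A, with bidirectional fitting versus DMSO.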

[3] = read-out: growth arrest and DNA damage 45 (GADD45B), GADD45B (gene 4616); assay: LTEA_HepaRG_GADD45B: Life Technologies and Expression Analysis (LTEA) Assay for growth arrest and DNA damage 45 (GADD45B) using HepaRG (AID 2283461)
In short: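 qRT-PCR read-out (Fluidigm TaqMan, housekeeping-normalized) of mRNA change in human HepaRG cells after 48 h chemical exposure; 8-point curve, top 100 uM, half-log steps, 0.5% DMSO vehicle; gain or loss fitted relative to DMSO baseline.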

[4] = read-out: ABC Transporter (ABCB11), ABCB11 (gene 8647); assay: LTEA_HepaRG_ABCB11: Life Technologies and Expression Analysis (LTEA) Assay for ABC Transporter (ABCB11) using HepaRG (AID 2283463)
In short: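 Differentiated human HepaRG cells were exposed for 48 h in serum-free induction medium to eight half-log concentrations up to 100 uM in 0.5% DMSO. ABCB11 mRNA was quantified by qRT-PCR, normalized to ACTB, GAPDH and POLR2A, and fitted bidirectionally versus DMSO.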

[5] = read-out: Broad substrate specificity ATP-binding cassette transporter ABCG2 (Homo sapiens) (UniProt Q9UNQ0); assay: LTEA_HepaRG_ABCG2: Life Technologies and Expression Analysis (LTEA) Assay for ABC Transporter (ABCG2) using HepaRG (AID 2283465)
In short: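 Differentiated HepaRG cells in serum-free induction medium were exposed for 48 h, in duplicate, to eight half-log concentrations up to 100 uM in 0.5% DMSO. ABCG2 mRNA was measured by TaqMan qRT-PCR, normalized to ACTB, GAPDH and POLR2A, and fitted bidirectionally versus DMSO.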

[6] = read-out: Peroxisomal acyl-coenzyme A oxidase 1 (ACOX1) gene, ACOX1 (gene 51); assay: LTEA_HepaRG_ACOX1: Life Technologies and Expression Analysis (LTEA) Assay for Peroxisomal acyl-coenzyme A oxidase 1 (ACOX1) gene using HepaRG (AID 2283467)
In short: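 Differentiated human HepaRG cells were exposed in duplicate for 48 h in serum-free induction medium to eight half-log concentrations up to 100 uM in 0.5% DMSO. ACOX1 mRNA was then quantified by TaqMan qRT-PCR, normalized to ACTB, GAPDH and POLR2A.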

[7] = read-out: Alkaline Phosphatase, Placental (ALPP) gene, ALPP (gene 250); assay: LTEA_HepaRG_ALPP: Life Technologies and Expression Analysis (LTEA) Assay for Alkaline Phosphatase, Placental (ALPP) gene using HepaRG (AID 2283468)
In short: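 qRT-PCR readout of ALPP mRNA (Fluidigm TaqMan), normalized to ACTB/GAPDH/POLR2A, after 48 h chemical exposure of HepaRG cells; 8-point half-log series, top 100 uM, 0.5% DMSO vehicle. Bidirectional curve fit versus DMSO baseline.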

[8] = read-out: Bcl-2 (BAD) gene, BAD (gene 572); assay: LTEA_HepaRG_BAD: Life Technologies and Expression Analysis (LTEA) Assay for Bcl-2 (BAD) gene using HepaRG (AID 2283469)
In short: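 Differentiated human HepaRG cells in serum-free induction medium were exposed in duplicate for 48 h to eight concentrations (top 100 uM, half-log steps, 0.5% DMSO). BAD mRNA was quantified by qRT-PCR normalised to ACTB, GAPDH and POLR2A, with bidirectional fitting versus DMSO.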

[9] = read-out: Bcl-2 (BAX) gene, BAX (gene 581); assay: LTEA_HepaRG_BAX: Life Technologies and Expression Analysis (LTEA) Assay for Bcl-2 (BAX) gene using HepaRG (AID 2283470)
In short: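 Concentration-response endpoint fitted in both directions relative to 0.5% DMSO vehicle. Human HepaRG cultures receive test chemicals for 48 h at up to 100 uM; BAX mRNA is quantified by qRT-PCR against housekeeping genes.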

[10] = read-out: adenosine kinase (ADK) gene, ADK (gene 132); assay: LTEA_HepaRG_ADK: Life Technologies and Expression Analysis (LTEA) Assay for adenosine kinase (ADK) gene using HepaRG (AID 2283471)
In short: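 HepaRG (human liver), 48 h chemical exposure, 8-pt half-log series, top 100 uM, 0.5% DMSO vehicle. Readout: ADK mRNA by qRT-PCR vs housekeeping genes; bidirectional curve fit relative to DMSO baseline.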

[11] = read-out: Alpha-fetoprotein (AFP) gene, AFP (gene 174); assay: LTEA_HepaRG_AFP: Life Technologies and Expression Analysis (LTEA) Assay for Alpha-fetoprotein (AFP) gene using HepaRG (AID 2283472)
In short: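 After a 48 h plating period, cells are moved to serum-free induction medium and dosed in duplicate (100 uM maximum, half-log dilutions, 0.5% DMSO) for another 48 h. Total RNA goes to TaqMan qRT-PCR; AFP signal is housekeeping-normalized.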

BCL2L11 (gene 10018) = assay: LTEA_HepaRG_BCL2L11: Life Technologies and Expression Analysis (LTEA) Assay for Bcl-2 (BCL2L11) gene using HepaRG (AID 2283473)
In short: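 HepaRG, 48 h exposure, 8-pt half-log series from 100 uM in 0.5% DMSO, duplicates; qRT-PCR (Fluidigm TaqMan) for BCL2L11, housekeeping-normalized; bidirectional curve fit relative to DMSO baseline.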

[12] = read-out: Apolipoprotein A-V (APOA5) gene, APOA5 (gene 116519); assay: LTEA_HepaRG_APOA5: Life Technologies and Expression Analysis (LTEA) Assay for Apolipoprotein A-V (APOA5) gene using HepaRG (AID 2283474)
In short: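 HepaRG, 48 h chemical exposure in serum-free induction medium, 8-pt half-log series (top 100 uM), 0.5% DMSO vehicle, duplicates. Readout: APOA5 mRNA by qRT-PCR, housekeeping-normalized; bidirectional fit vs DMSO baseline.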

[13] = read-out: Apoptosis regulator Bcl-2 (Homo sapiens) (UniProt P10415); assay: LTEA_HepaRG_BCL2: Life Technologies and Expression Analysis (LTEA) Assay for Bcl-2 gene using HepaRG (AID 2283475)
In short: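 Expression change of BCL2 mRNA in HepaRG after 48 h dosing, quantified by TaqMan qRT-PCR against three endogenous controls. Concentration-response used eight points up to 100 uM, vehicle 0.5% DMSO.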

Caspase-3 (Homo sapiens) = Caspase-3 (Homo sapiens) (UniProt P42574); assay: LTEA_HepaRG_CASP3: Life Technologies and Expression Analysis (LTEA) Assay for cysteine-aspartic acid protease (CASP3) using HepaRG (AID 2283477)
Chain of Caspase-3 (Homo sapiens) (P42574 whole entry, looked up): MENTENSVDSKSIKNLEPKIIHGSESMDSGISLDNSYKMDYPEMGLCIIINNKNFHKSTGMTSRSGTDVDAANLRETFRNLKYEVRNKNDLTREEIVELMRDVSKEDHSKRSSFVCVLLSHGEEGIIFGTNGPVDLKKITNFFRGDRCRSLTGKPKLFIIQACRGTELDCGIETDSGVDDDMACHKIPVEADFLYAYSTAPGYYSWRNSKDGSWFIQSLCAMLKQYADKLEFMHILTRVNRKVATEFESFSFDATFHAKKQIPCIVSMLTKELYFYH
In short: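 HepaRG, 48 h exposure, 8 conc. (top 100 uM, half-log steps, duplicate), 0.5% DMSO vehicle; qRT-PCR of CASP3 transcript, housekeeping-normalised (ACTB/GAPDH/POLR2A); bidirectional curve fit vs DMSO baseline.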

[14] = read-out: ATP-citrate lyase (ACLY), ACLY (gene 47); assay: LTEA_HepaRG_ACLY: Life Technologies and Expression Analysis (LTEA) Assay for ATP-citrate lyase (ACLY) using HepaRG (AID 2283466)
In short: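 Differentiated human HepaRG cells in serum-free induction medium exposed 48 h, in duplicate, to eight half-log concentrations from 100 uM top in 0.5% DMSO; ACLY mRNA measured by qRT-PCR, normalized to ACTB, GAPDH, POLR2A, fitted bidirectionally versus DMSO.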

[15] = read-out: Bcl-2 (BID) gene, BID (gene 637); assay: LTEA_HepaRG_BID: Life Technologies and Expression Analysis (LTEA) Assay for Bcl-2 (BID) gene using HepaRG (AID 2283476)
In short: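 Gain or loss of BID expression is fitted relative to 0.5% DMSO vehicle. Human HepaRG liver cells received a 48 h chemical exposure over an eight-point concentration range.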

[16] = read-out: ABC Transporter (ABCC3), ABCC3 (gene 8714); assay: LTEA_HepaRG_ABCC3: Life Technologies and Expression Analysis (LTEA) Assay for ABC Transporter (ABCC3) using HepaRG (AID 2283462)
In short: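 qRT-PCR read-out of ABCC3 transcript, normalized to three housekeeping genes (ACTB, GAPDH, POLR2A), after 48 h chemical exposure of human HepaRG cells. Eight half-log concentrations, highest 100 uM, in 0.5% DMSO; gain or loss fitted relative to DMSO baseline.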

[17] = read-out: ABC Transporter (ABCC2), ABCC2 (gene 1244); assay: LTEA_HepaRG_ABCC2: Life Technologies and Expression Analysis (LTEA) Assay for ABC Transporter (ABCC2) using HepaRG (AID 2283464)
In short: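 qRT-PCR (TaqMan, Fluidigm array) read-out of ABCC2 mRNA, normalized to three housekeeping genes. Differentiated HepaRG cells were treated 48 h in serum-free induction medium with 8-point half-log series from 100 uM in 0.5% DMSO; curves fitted bidirectionally relative to DMSO.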

Measured: AC50

Chain of Apoptosis regulator Bcl-2 (Homo sapiens) (P10415 whole entry, looked up): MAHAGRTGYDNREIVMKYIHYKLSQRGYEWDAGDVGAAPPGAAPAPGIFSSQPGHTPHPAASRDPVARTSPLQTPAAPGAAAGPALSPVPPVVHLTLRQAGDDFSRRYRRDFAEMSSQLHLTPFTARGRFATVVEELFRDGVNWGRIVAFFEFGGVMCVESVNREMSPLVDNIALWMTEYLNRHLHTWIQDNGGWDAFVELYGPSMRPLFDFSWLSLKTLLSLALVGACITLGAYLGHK
Chain of Broad substrate specificity ATP-binding cassette transporter ABCG2 (Homo sapiens) (Q9UNQ0 whole entry, looked up): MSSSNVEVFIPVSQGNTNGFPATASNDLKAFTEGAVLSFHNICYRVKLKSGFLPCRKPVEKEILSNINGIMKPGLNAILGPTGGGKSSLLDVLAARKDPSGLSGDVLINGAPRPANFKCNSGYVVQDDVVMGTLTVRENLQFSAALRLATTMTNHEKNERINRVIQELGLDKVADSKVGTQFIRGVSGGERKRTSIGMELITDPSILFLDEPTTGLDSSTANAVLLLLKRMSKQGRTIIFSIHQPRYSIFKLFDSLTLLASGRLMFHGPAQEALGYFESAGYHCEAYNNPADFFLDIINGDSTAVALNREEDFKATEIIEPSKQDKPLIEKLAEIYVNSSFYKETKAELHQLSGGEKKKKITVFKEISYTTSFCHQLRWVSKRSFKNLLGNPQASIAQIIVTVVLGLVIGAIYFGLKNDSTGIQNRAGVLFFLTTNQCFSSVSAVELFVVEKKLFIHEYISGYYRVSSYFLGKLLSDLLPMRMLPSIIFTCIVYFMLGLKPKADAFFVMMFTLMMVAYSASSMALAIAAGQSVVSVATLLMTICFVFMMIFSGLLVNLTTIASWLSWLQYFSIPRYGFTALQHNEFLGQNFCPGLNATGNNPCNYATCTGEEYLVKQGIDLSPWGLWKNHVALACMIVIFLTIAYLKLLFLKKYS

CCCCc1ccc2c(n1)[C@@H](c1ccc(OC)cc1C[C@H](C)C(=O)O)[C@H](C(=O)O)[C@H]2c1ccc2c(c1)OCO2
not listed: [14] | [15] | [16] | [17]
inactive: all other assays above

CCOC(=O)C(C)(C)Oc1ccc(Cl)cc1
not listed: [16] | [17]
inactive: all other assays above

O=[N+]([O-])C(CO)(CO)CO
not listed: [2] | [5] | [6] | [14] | [15] | [17]
inactive: all other assays above

FC(F)(F)C(F)(F)C(F)(F)C(F)(F)C(F)(F)C(F)(F)CCI
not listed: [14] | [16] | [17]
inactive: all other assays above

Cc1cc(=O)[nH]c(=S)[nH]1
not listed: [16]
inactive: all other assays above

CC(=O)Oc1ccccc1C(=O)O
not listed: [5] | [15] | [17]
inactive: all other assays above

O=C(OCCCCCOC(=O)c1ccccc1)c1ccccc1
inactive: [3] | [6]
active: [1] 2.13 µM | [2] 0.14 µM | [4] 0.572 µM | [14] 50 µM | [7] 1.46 µM | [8] 1.95 µM | [9] 1.78 µM | [10] 1.57 µM | [11] 0.77 µM | BCL2L11 (gene 10018) 2.45 µM | [12] 3.02 µM | [13] 1.67 µM | [15] 2.7 µM | Caspase-3 (Homo sapiens) 0.627 µM

Nc1ccccc1N
active: [1] 50 µM | [2] 63.3 µM | [3] 50 µM | [17] 71 µM | [9] 40.6 µM | [10] 85.7 µM | [11] 72 µM | BCL2L11 (gene 10018) 50 µM | [12] 58.2 µM
inactive: [5] | [7] | [8] | [13] | Caspase-3 (Homo sapiens)

CCOC(=O)CCC(=O)OCC
active: [10] 79.3 µM
not listed: [5] | [6] | [15] | [16]
inactive: all other assays above

CNCc1cc(F)ccc1Oc1ccc(Cl)c(Cl)c1
active: [3] 91.3 µM | [17] 75.6 µM | [7] 81.8 µM | [13] 88.3 µM
not listed: [5] | [6] | [14] | [16]
inactive: all other assays above

CCCCCCCCCCCCCO
not listed: [5] | [16]
inactive: all other assays above

CC(=O)C(C)=CC1C(C)=CCCC1(C)C (configuration not stated)
not listed: [5] | [14] | [15] | [16]
inactive: all other assays above

CN1CCN(Cc2cc(-c3ccc4[nH]c(=O)oc4c3)co2)[C@@H](c2ccc(F)cc2)C1
active: [4] 67.9 µM | [7] 50 µM | [11] 90.1 µM
not listed: [5] | [6] | [14] | [16]
inactive: all other assays above
